# Assay results from PubChem BioAssay AID1063 (University of Pittsburgh Molecular Library Screening Center, 2008).
# Hit rate of the full screen: of about 200,000 compounds, about 18,000 (9%) were called active. Cut-off read from the data, not from the text of the source: active = inhibition above about 50%; inactive = the rest. The sample as a whole holds a higher share of actives than the screen did.
# Test: antileishmanial activity against promastigotes – primary screen (AID 1063);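 note: promastigotes grown with compound for 44 hours at 28 °C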
# Conditions: Leishmania major promastigotes, resazurin fluorescence viability; at 10 µM; stronger effect = higher value
row,SMILES,inhibition
1,Cc1noc(C)c1CCC(=O)O,-0.11% (inactive)
2,COC(=O)C1=C(C)N(C)C(=S)NC1c1ccccc1 (stereo not given),-3.63% (inactive)
3,CNC(=O)C(=O)N/N=C/c1ccccn1,-7.18% (inactive)
4,CCOc1ccc(NC(=O)CN(C)CC(=O)NC(C)c2ccccc2)cc1OCC (stereo not given),-1.35% (inactive)
5,O=C(O)CC1S/C(=N\N=C/c2ccccc2O)N(c2ccc(O)cc2)C1=O (stereo not given),-7.61% (inactive)
6,COc1ccc(N2CCN(C(=O)CCSCc3ccccc3F)CC2)cc1,3.84% (inactive)
7,CCC(=O)/C(=C(/O)c1ccccc1)c1nc2ccccc2[nH]1,-5.9% (inactive)
8,Nc1cc(C(F)(F)F)ccc1N1CCOCC1,0.97% (inactive)
9,CC(O)CN(Cc1ccc(Cl)cc1)CC(C)O (stereo not given),-7.47% (inactive)
10,Cc1c(C=O)n(C)n(-c2ccccc2)c1=O,0.34% (inactive)
11,O=C(NC1CC1)C1CCCN(C(=O)NC2CCCCC2)C1 (stereo not given),1.82% (inactive)
12,CCN1CCN(C(=O)C2(NC(=O)Nc3cccc(F)c3)CCCCC2)CC1,29.9% (inactive)
13,COc1ccc(/C=C/C(=O)OCC(=O)Nc2cccc(Oc3ccccc3)c2)c(OC)c1,-2.55% (inactive)
14,O=C(CCc1n[nH]c(=O)[nH]c1=O)N/N=C/c1ccc(Br)o1,0.7% (inactive)
15,CC1CC(C)(C)NC(=S)N1CCC(=O)N1CCN(Cc2ccccc2)CC1 (stereo not given),0.54% (inactive)
16,CCOC(=O)/C=c1\s/c(=C\c2ccc(C#N)cc2)c(=O)n1CC(=O)Nc1cccc(C)c1C,-1.97% (inactive)
17,CCOC(=O)c1ccc(NC(=S)N2CCCC2)cc1,1.46% (inactive)
18,CSc1ccccc1NC(=O)Cc1ccc(Br)cc1,53.5% (active)
19,O=C(CSc1nnnn1-c1ccc(O)cc1)N1N=C(c2ccc3ccccc3c2)CC1c1ccccc1 (stereo not given),99.8% (active)
20,COc1ccc(C(=O)N/N=c2\oc3ccccc3cc2C(N)=O)cc1,10.2% (inactive)
21,CCc1nnc(NC(=O)CCC(=O)NCc2ccccc2OC)s1,-6.69% (inactive)
22,Cc1cccc(/C(N)=N/OC(=O)c2ccccc2Cl)c1,16.9% (inactive)
23,OCCC1CN(Cc2cnc(-c3ccccc3)s2)CCN1CCc1ccccc1 (stereo not given),83.7% (active)
24,O=C(CCNS(=O)(=O)c1ccc(Br)s1)NCc1ccccc1Cl,15.3% (inactive)

row,SMILES,inhibition
1,CNc1[nH]ncc1[N+](=O)[O-],-7.01% (inactive)
2,CCOC(=O)c1[nH]c2ccc(OC)cc2c1NC(=O)N1CCOCC1,2.48% (inactive)
3,COc1ccc(C(=O)NC(Cc2ccc(OC(=O)c3ccc(OC)cc3)cc2)C(=O)O)cc1 (stereo not given),-3.89% (inactive)
4,COc1ccc(-c2csc(Nc3ccccn3)n2)cc1,15.6% (inactive)
5,CCOC(=O)/C(=C\c1ccc([N+](=O)[O-])cc1)C(=O)c1cc(C(C)=O)c(Nc2ccccc2)s1,101% (active)
6,CCOCCCNCc1cc(Br)ccc1OCC,13.3% (inactive)
7,O=C(CSc1nnc(-c2c[nH]c3ccccc23)n1-c1ccc(F)cc1)NCc1ccco1,52.5% (active)
8,COC(=O)c1ccccc1NC(=O)c1ccccc1NS(C)(=O)=O,-0.37% (inactive)
9,CC(C)Oc1ccc(Cc2n[nH]c(=S)n2Cc2ccccc2)cc1Cl,4.91% (inactive)
10,CC1CCC2(CC1)NC(=O)N(Cc1nnc(-c3cccs3)o1)C2=O (stereo not given),1.95% (inactive)
11,O=C(/C=C/c1cccs1)c1cc(Cl)ccc1OC(=O)N1CCOCC1,100% (active)
12,Cc1ccc(CN2CCN(Cc3ccc(OCCO)cc3)CC2CCO)o1 (stereo not given),-4.28% (inactive)
13,C=C(C)COc1ccc(-c2n[nH]c(C)c2-c2ccccc2OC)c(O)c1,-7.88% (inactive)
14,CC(=O)NCCn1c(SCC(=O)Nc2ccc(C)cc2)nc2ccccc2c1=O,0.63% (inactive)
15,Cc1[nH]c2ccccc2c1SCC(=O)Nc1nccs1,2.27% (inactive)
16,COc1ccc(N2CCN(C(=S)Nc3ccc(S(N)(=O)=O)cc3)CC2)cc1,-7.62% (inactive)
17,C=CCO/N=C/C1=C(O)C(C(=O)OC)C(C)(C)CC1=O (stereo not given),-2.09% (inactive)
18,Cc1nn(CC(=O)Nc2ccc(C#N)cc2)c(C)c1[N+](=O)[O-],-6.73% (inactive)
19,COc1ccc(NC(=S)Nc2ccccc2Cl)cn1,6.52% (inactive)
20,O=C(O)c1ccc(NC(=O)c2cn(-c3ccccc3)nc2-c2ccc(Cl)cc2)cc1,-2.74% (inactive)
21,O=C(C1CCN(S(=O)(=O)c2cnc[nH]2)CC1)N1CCN(Cc2ccc3c(c2)OCO3)CC1,-5.72% (inactive)
22,COC(=O)CCNC(=O)c1ccc2[nH]c(C)c(C)c2c1,-6.37% (inactive)
23,C/C=N/NC(=O)CCCC(=O)N/N=C/C,13.8% (inactive)
24,CCOC(=O)c1ccc(N2C(=O)CC(N3CCN(C(=O)c4ccccc4)CC3)C2=O)cc1 (stereo not given),-1.97% (inactive)

row,SMILES,inhibition
1,CCn1cc(-c2cc(C(=O)O)on2)c(C)n1,-3.4% (inactive)
2,O=C(COC(=O)c1ccc(Cl)nc1)NCc1cccs1,-8.06% (inactive)
3,O=C(CP(=O)(c1ccccc1)c1ccccc1)N1CCOCC1,-9.31% (inactive)
4,Cc1ccccc1Nc1scc(-c2ccc(Br)cc2)[n+]1-c1ccccc1C,31% (inactive)
5,C/C(=N\NC(=O)Cc1ccc(Cl)cc1)c1ccccn1,100% (active)
6,O=C(NCc1ccc2c(c1)OCO2)c1ccc2c(c1)C(=O)N(CC1CCCO1)C2=O (stereo not given),-1.97% (inactive)
7,O=C(Nc1ccc(-c2ccc3nncn3n2)cc1)C1CCCCC1,-4.63% (inactive)
8,O=C(c1ccc2c(c1)OCO2)N1CCOCC1,-6.99% (inactive)
9,CC(=O)NC1C(OCc2ccccc2)OC(COC(C)=O)C(OC(C)=O)C1OC(C)=O (stereo not given),55.7% (active)
10,COCCNC(=S)Nc1cc(S(=O)(=O)N2CCOCC2)ccc1N1CCCCC1,-2.67% (inactive)
11,COc1ccccc1CNC(=O)c1ccc(SC)cc1OC,66.9% (active)
12,O=C(N/N=C/c1ccccc1O)/C(=C/c1ccccc1)CCO,97.6% (active)
13,O=C(/C=C/c1ccc(OCc2c(F)cccc2Cl)cc1)N1CCOCC1,35.5% (inactive)
14,COC(=O)C1=C(C)N(C(C)c2ccccc2)C(=O)/C1=C\c1ccco1 (stereo not given),12.7% (inactive)
15,CCN1CCN(CC(=O)Nc2sc3c(c2C#N)CCC3)CC1,-1.23% (inactive)
16,O=C(CCCCCNC(=O)c1ccccc1)N/N=C/c1ccccc1,-3.34% (inactive)
17,NS(=O)(=O)c1ccc(CCNC(=O)c2ccc([N+](=O)[O-])cc2[N+](=O)[O-])cc1,-7.26% (inactive)
18,Cc1noc(C)c1COc1cccc(C(=O)Nc2cccnc2)c1,4.43% (inactive)
19,O=C(CSc1nc2ccc(Nc3nc(N4CCOCC4)nc(N4CCOCC4)n3)cc2s1)NCc1ccco1,66% (active)
20,Cc1ccc2nc(Nc3ncc4c(n3)CC(C)(C)CC4=O)nc(C)c2c1,9.71% (inactive)
21,CCNC(=O)COC(=O)/C=C/c1c(C)nn(Cc2cccc(OC)c2)c1Cl,-3.81% (inactive)
22,Cc1cc(C(=O)NNC(=O)CCC2CCCCC2)c(C)o1,-8.93% (inactive)
23,Cc1cc(F)ccc1S(=O)(=O)Nc1ncnc2scc(-c3ccc(F)cc3)c12,64.1% (active)
24,CCn1c(NC(=O)c2ccccc2)c(-c2cccs2)c(=O)c2ccccc21,0.95% (inactive)

row,SMILES,inhibition
1,O=C(NNc1cc(Cl)ccc1Cl)c1cccnc1Cl,-4.41% (inactive)
2,CC(=O)c1ccc2c(c1)c1ccccc1n2CC(C)C,9.99% (inactive)
3,O=C(CSc1nc(O)c(Cc2ccccc2)c(=O)[nH]1)Nc1nc2c(s1)CCCC2,2.85% (inactive)
4,CCN(c1ccc2c(c1)OCO2)S(=O)(=O)c1cc(Br)cc2c1N(C(=O)C1CC1)CC2,57% (active)
5,CN(CC(=O)Nc1ccc(S(=O)(=O)N2CCCC2)cc1)Cc1ccc(Cl)c(Cl)c1,92% (active)
6,CCOc1ccccc1/C=N/NC(=O)CNC(=O)COc1ccccc1,-1.93% (inactive)
7,COc1ccc(-c2cc(C(F)(F)F)nc(S(C)(=O)=O)n2)cc1OC,71.7% (active)
8,Cc1cccc(Cn2c(N3CCN(c4ccccc4)CC3)nc3c2c(=O)n(C)c(=O)n3C)c1,-1.6% (inactive)
9,OCCNc1nc2ccccc2n1-c1ncnc2sc3c(c12)CCC3,60.8% (active)
10,O=C(Nn1c(-c2ccc(Cl)cc2)nc2ccccc2c1=O)c1cccnc1Cl,55.3% (active)
11,O=c1[nH]n(-c2ccc([N+](=O)[O-])cc2)c(=O)c2ccccc12,-3.65% (inactive)
12,C/C(=N\NC(=O)CSc1nc2ccccc2c(=O)n1-c1ccccc1C)c1cccs1,91% (active)
13,CCOc1ccc(Br)cc1CSC(=N)N,33.2% (inactive)
14,Cc1ccc(NC(=O)CSc2nnc(COc3ccccc3C)o2)cc1,-2.82% (inactive)
15,Cc1c(C(=O)Nc2cccc(-c3nnc4n3CCCCC4)c2)oc2ccccc12,27.1% (inactive)
16,CCC(C)NC(=O)c1nn(C)c(=O)c2ccccc12 (stereo not given),0.91% (inactive)
17,Cc1ccccc1NC(=O)CSC1=NCCN1,-2.55% (inactive)
18,O=C(CCC1CCCN(C(=O)Cc2ccc(F)cc2)C1)N1CCN(c2ccccn2)CC1 (stereo not given),0.87% (inactive)
19,CCC1CCCCN1C(=O)CSc1nc2c(c(=O)n(C)c(=O)n2C)n1C (stereo not given),-6.11% (inactive)
20,C=CCn1c(CC(=O)Nc2cccc(OC)c2)nnc1SCC(=O)NC1CCCCC1,-2.71% (inactive)
21,CCNC(=O)COc1cc(C)c(Br)c(C)c1,-1.41% (inactive)
22,COc1ccc(/C=C/C(=O)N2CCCC2)cc1OC,-1.79% (inactive)
23,OC(COc1ccccc1)Cn1cc(Br)cn1 (stereo not given),-7.06% (inactive)
